# According to the supplement of paper PMC4466140:
# Legend:
# Assay in all cases: SPOT peptide array binding signal intensity (averaged, normalized) (arbitrary units (background-subtracted, floor 0; scale differs between SH3 domains)); higher = stronger binding of the SH3 domain to the peptide
# [1] = biological target: AgAbp1
# Method: (§1)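 GST-tagged SH3 domains from S. cerevisiae (Sc), A. gossypii (Ag), C. albicans (Ca) and S. pombe (Sp) were incubated at 10 ug/ml overnight at 4 C on cellulose SPOT membranes carrying 292 synthetic 15-mer peptides mined from the S. cerevisiae proteome (cysteines replaced by serines). Binding was detected with anti-GST antibody, HRP secondary and chemiluminescence, quantified with Genespotter, and reported as normalized spot intensities averaged over biological replicates.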
# [2] = biological target: AgBbc1
# Method: as §1
# [3] = biological target: AgBem1-D1
# Method: as §1
# [4] = biological target: AgBzz1-D1
# Method: as §1
# [5] = biological target: AgBzz1-D2
# Method: as §1
# [6] = biological target: AgCyk3
# Method: as §1
# [7] = biological target: AgFus1
# Method: as §1
# [8] = biological target: AgHof1
# Method: as §1
# [9] = biological target: AgHse1
# Method: as §1
# [10] = biological target: AgLsb1
# Method: as §1
# [11] = biological target: AgLsb4
# Method: as §1
# [12] = biological target: AgMyo5
# Method: as §1
# [13] = biological target: AgNbp2
# Method: as §1
# [14] = biological target: AgRvs167
# Method: as §1
# [15] = biological target: AgSho1
# Method: as §1
# [16] = biological target: AgSla1-D1-D2
# Method: as §1
# [17] = biological target: AgSla1-D3
# Method: as §1
# [18] = biological target: CaAbp1-D1
# Method: as §1
# [19] = biological target: CaAbp1-D2
# Method: as §1
# [20] = biological target: CaBbc1
# Method: as §1
# [21] = biological target: CaBem1-D1
# Method: as §1
# [22] = biological target: CaBzz1-D1
# Method: as §1
# [23] = biological target: CaBzz1-D2
# Method: as §1
# [24] = biological target: CaCyk3
# Method: as §1
# [25] = biological target: CaFus1
# Method: as §1
# [26] = biological target: CaHof1
# Method: as §1
# [27] = biological target: CaHse1
# Method: as §1
# [28] = biological target: CaLsb1
# Method: as §1
# [29] = biological target: CaLsb4
# Method: as §1
# [30] = biological target: CaMyo5
# Method: as §1
# [31] = biological target: CaNbp2
# Method: as §1
# [32] = biological target: CaRvs167
# Method: as §1
# [33] = biological target: CaRvs167-3
# Method: as §1
# [34] = biological target: CaSho1
# Method: as §1
# [35] = biological target: CaSla1-D1-D2
# Method: as §1
# [36] = biological target: CaSla1-D3
# Method: as §1
# [37] = biological target: ScAbp1
# Method: as §1
# [38] = biological target: ScBbc1
# Method: as §1
# [39] = biological target: ScBem1-D1
# Method: as §1
# [40] = biological target: ScBzz1-D1
# Method: as §1
# [41] = biological target: ScBzz1-D2
# Method: as §1
# [42] = biological target: ScCyk3
# Method: as §1
# [43] = biological target: ScFus1
# Method: as §1
# [44] = biological target: ScHof1
# Method: as §1
# [45] = biological target: ScHse1
# Method: as §1
# [46] = biological target: ScLsb1
# Method: as §1
# [47] = biological target: ScLsb2
# Method: as §1
# [48] = biological target: ScLsb3
# Method: as §1
# [49] = biological target: ScLsb4
# Method: as §1
# [50] = biological target: ScMyo3
# Method: as §1
# [51] = biological target: ScMyo5
# Method: as §1
# [52] = biological target: ScNbp2
# Method: as §1
# [53] = biological target: ScPex13
# Method: as §1
# [54] = biological target: ScRvs167
# Method: as §1
# [55] = biological target: ScSho1
# Method: as §1
# [56] = biological target: ScSla1-D1-D2
# Method: as §1
# [57] = biological target: ScSla1-D3
# Method: as §1
# [58] = biological target: SpAbp1-D1
# Method: as §1
# [59] = biological target: SpBbc1
# Method: as §1
# [60] = biological target: SpBzz1-D1
# Method: as §1
# [61] = biological target: SpBzz1-D2
# Method: as §1
# [62] = biological target: SpCyk3
# Method: as §1
# [63] = biological target: SpHof1
# Method: as §1
# [64] = biological target: SpHof1-2
# Method: as §1
# [65] = biological target: SpHof1-3
# Method: as §1
# [66] = biological target: SpHse1
# Method: as §1
# [67] = biological target: SpLsb1
# Method: as §1
# [68] = biological target: SpLsb4
# Method: as §1
# [69] = biological target: SpMyo1
# Method: as §1
# [70] = biological target: SpNbp2
# Method: as §1
# [71] = biological target: SpPex13
# Method: as §1
# [72] = biological target: SpRvs167
# Method: as §1
# [73] = biological target: SpSla1-D1-D2
# Method: as §1
# [74] = biological target: SpSla1-D3
# Method: as §1
binder,measurement,setting,value
ALKQKKIPPPFKPHL,SPOT peptide array binding signal intensity,[1],43.5
same,SPOT peptide array binding signal intensity,[2],≤ 0
same,SPOT peptide array binding signal intensity,[3],4
same,SPOT peptide array binding signal intensity,[4],43
same,SPOT peptide array binding signal intensity,[5],22
same,SPOT peptide array binding signal intensity,[6],≤ 0
same,SPOT peptide array binding signal intensity,[7],≤ 0
same,SPOT peptide array binding signal intensity,[8],7.5
same,SPOT peptide array binding signal intensity,[9],≤ 0
same,SPOT peptide array binding signal intensity,[10],≤ 0
same,SPOT peptide array binding signal intensity,[11],≤ 0
same,SPOT peptide array binding signal intensity,[12],≤ 0
same,SPOT peptide array binding signal intensity,[13],≤ 0
same,SPOT peptide array binding signal intensity,[14],≤ 0
same,SPOT peptide array binding signal intensity,[15],≤ 0
same,SPOT peptide array binding signal intensity,[16],≤ 0
same,SPOT peptide array binding signal intensity,[17],2.5
same,SPOT peptide array binding signal intensity,[18],938
same,SPOT peptide array binding signal intensity,[19],984
same,SPOT peptide array binding signal intensity,[20],≤ 0
same,SPOT peptide array binding signal intensity,[21],2
same,SPOT peptide array binding signal intensity,[22],589
same,SPOT peptide array binding signal intensity,[23],205
same,SPOT peptide array binding signal intensity,[24],≤ 0
same,SPOT peptide array binding signal intensity,[25],19.5
same,SPOT peptide array binding signal intensity,[26],0.5
same,SPOT peptide array binding signal intensity,[27],0.5
same,SPOT peptide array binding signal intensity,[28],≤ 0
same,SPOT peptide array binding signal intensity,[29],≤ 0
same,SPOT peptide array binding signal intensity,[30],0.5
same,SPOT peptide array binding signal intensity,[31],15.5
same,SPOT peptide array binding signal intensity,[32],≤ 0
same,SPOT peptide array binding signal intensity,[33],4.5
same,SPOT peptide array binding signal intensity,[34],≤ 0
same,SPOT peptide array binding signal intensity,[35],≤ 0
same,SPOT peptide array binding signal intensity,[36],2
same,SPOT peptide array binding signal intensity,[37],29
same,SPOT peptide array binding signal intensity,[38],≤ 0
same,SPOT peptide array binding signal intensity,[39],≤ 0
same,SPOT peptide array binding signal intensity,[40],9
same,SPOT peptide array binding signal intensity,[41],3
same,SPOT peptide array binding signal intensity,[42],≤ 0
same,SPOT peptide array binding signal intensity,[43],≤ 0
same,SPOT peptide array binding signal intensity,[44],1
same,SPOT peptide array binding signal intensity,[45],74
same,SPOT peptide array binding signal intensity,[46],≤ 0
same,SPOT peptide array binding signal intensity,[47],≤ 0
same,SPOT peptide array binding signal intensity,[48],≤ 0
same,SPOT peptide array binding signal intensity,[49],≤ 0
same,SPOT peptide array binding signal intensity,[50],≤ 0
same,SPOT peptide array binding signal intensity,[51],1
same,SPOT peptide array binding signal intensity,[52],≤ 0
same,SPOT peptide array binding signal intensity,[53],≤ 0
same,SPOT peptide array binding signal intensity,[54],≤ 0
same,SPOT peptide array binding signal intensity,[55],≤ 0
same,SPOT peptide array binding signal intensity,[56],≤ 0
same,SPOT peptide array binding signal intensity,[57],8
same,SPOT peptide array binding signal intensity,[58],20.5
same,SPOT peptide array binding signal intensity,[59],≤ 0
same,SPOT peptide array binding signal intensity,[60],288
LASNSPPVYPKRIRH,SPOT peptide array binding signal intensity,[1],45
same,SPOT peptide array binding signal intensity,[2],18.2
same,SPOT peptide array binding signal intensity,[3],≤ 0
same,SPOT peptide array binding signal intensity,[4],59
same,SPOT peptide array binding signal intensity,[5],6
same,SPOT peptide array binding signal intensity,[6],≤ 0
same,SPOT peptide array binding signal intensity,[7],≤ 0
same,SPOT peptide array binding signal intensity,[8],≤ 0
same,SPOT peptide array binding signal intensity,[9],3.5
same,SPOT peptide array binding signal intensity,[10],2.5
same,SPOT peptide array binding signal intensity,[11],196
same,SPOT peptide array binding signal intensity,[12],≤ 0
same,SPOT peptide array binding signal intensity,[13],≤ 0
same,SPOT peptide array binding signal intensity,[14],4.17
same,SPOT peptide array binding signal intensity,[15],≤ 0
same,SPOT peptide array binding signal intensity,[16],2
same,SPOT peptide array binding signal intensity,[17],≤ 0
same,SPOT peptide array binding signal intensity,[18],93
same,SPOT peptide array binding signal intensity,[19],47.5
same,SPOT peptide array binding signal intensity,[20],400
same,SPOT peptide array binding signal intensity,[21],6
same,SPOT peptide array binding signal intensity,[22],165
same,SPOT peptide array binding signal intensity,[23],44.8
same,SPOT peptide array binding signal intensity,[24],≤ 0
same,SPOT peptide array binding signal intensity,[25],≤ 0
same,SPOT peptide array binding signal intensity,[26],0.25
same,SPOT peptide array binding signal intensity,[27],≤ 0
same,SPOT peptide array binding signal intensity,[28],≤ 0
same,SPOT peptide array binding signal intensity,[29],771
same,SPOT peptide array binding signal intensity,[30],≤ 0
same,SPOT peptide array binding signal intensity,[31],≤ 0
same,SPOT peptide array binding signal intensity,[32],4.17
same,SPOT peptide array binding signal intensity,[33],2.25
same,SPOT peptide array binding signal intensity,[34],3
same,SPOT peptide array binding signal intensity,[35],56
same,SPOT peptide array binding signal intensity,[36],≤ 0
same,SPOT peptide array binding signal intensity,[37],39.5
same,SPOT peptide array binding signal intensity,[38],16.8
same,SPOT peptide array binding signal intensity,[39],≤ 0
same,SPOT peptide array binding signal intensity,[40],≤ 0
same,SPOT peptide array binding signal intensity,[41],19
same,SPOT peptide array binding signal intensity,[42],1
same,SPOT peptide array binding signal intensity,[43],≤ 0
same,SPOT peptide array binding signal intensity,[44],0.75
same,SPOT peptide array binding signal intensity,[45],≤ 0
same,SPOT peptide array binding signal intensity,[46],46.5
same,SPOT peptide array binding signal intensity,[47],10
same,SPOT peptide array binding signal intensity,[48],1560
same,SPOT peptide array binding signal intensity,[49],45.5
same,SPOT peptide array binding signal intensity,[50],≤ 0
same,SPOT peptide array binding signal intensity,[51],≤ 0
same,SPOT peptide array binding signal intensity,[52],≤ 0
same,SPOT peptide array binding signal intensity,[53],56.5
same,SPOT peptide array binding signal intensity,[54],7.67
same,SPOT peptide array binding signal intensity,[55],27.5
same,SPOT peptide array binding signal intensity,[56],11
same,SPOT peptide array binding signal intensity,[57],≤ 0
same,SPOT peptide array binding signal intensity,[58],18.5
same,SPOT peptide array binding signal intensity,[59],≤ 0
same,SPOT peptide array binding signal intensity,[60],248
same,SPOT peptide array binding signal intensity,[61],≤ 0
same,SPOT peptide array binding signal intensity,[62],≤ 0
same,SPOT peptide array binding signal intensity,[63],1.5
same,SPOT peptide array binding signal intensity,[64],1
same,SPOT peptide array binding signal intensity,[65],2.75
same,SPOT peptide array binding signal intensity,[66],≤ 0
same,SPOT peptide array binding signal intensity,[67],257
same,SPOT peptide array binding signal intensity,[68],1810
same,SPOT peptide array binding signal intensity,[69],≤ 0
same,SPOT peptide array binding signal intensity,[70],0.5
same,SPOT peptide array binding signal intensity,[71],≤ 0
same,SPOT peptide array binding signal intensity,[72],3.5
same,SPOT peptide array binding signal intensity,[73],≤ 0
same,SPOT peptide array binding signal intensity,[74],≤ 0
